Measured values: PubChem BioAssay AID1745845 (National Center for Advancing Translational Sciences (NCATS), 2022)
The whole screen tested about 360,000 compounds, of which about 2,600 (0.72%) were called active. Inconclusive results (about 5%) are left out. The sample holds actives, similar compounds and a random draw of the others, so the mix is not that of the screen. Calls follow the shape of the dose curve; as a rule, active = well fitted inhibition curve with a large enough effect; inconclusive = small, poorly fitted or top-dose-only effect; inactive = no such curve, though single readings can be large or run the other way.

Assay: Primary qHTS for Inhibitors of ATXN expression; also: nearly all actives have a fitted effect of over 55% in size
Settings: HEK-293 ATXN2-luciferase reporter, luminescence, 24 h; series mostly up to 57 µM
Summary of the method: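 qHTS (up to 57 uM final) was run with 24 h compound exposure of reporter cells at 37 °C. Each well was multiplexed: SteadyGlo luminescence measured ATXN2-luciferase expression after a fluorogenic Gly-Phe-AFC viability readout (25 uM final).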
% is scaled to controls: 0 for no effect and ±100 for the full control effect; potency is read from the fitted curve at half-maximal effect.

Potency, active:
C[C@@H]1C[C@@H]2O[C@H]2/C=C\C=C\C(=O)Cc2c(Cl)c(O)cc(O)c2C(=O)O1 4.74 µM, CN(C)CCCN(C(=O)c1ccc(S(=O)(=O)N2CCCCCC2)cc1)c1nc2ccc(Br)cc2s1 31.6 µM, S=C(NCCCc1cnc[nH]1)NCCCN(Cc1ccc(Cl)c(Cl)c1)c1ccc(Br)cn1 15.8 µM, O=c1oc2ccccc2cc1-c1cn(-c2ccccc2)c(=S)[nH]1 8.91 µM, CCCCCCCCn1c2c(c(=N)c3c1CCC3)CCCC2 0.891 µM, CC1CCCCC1NC(=O)/C(C#N)=C/C=C/c1ccccc1[N+](=O)[O-] (configuration not stated) 3.16 µM, CCN(CC)CCNC(=O)c1c(C)[nH]c(C=C2C(=O)Nc3ccc(F)cc32)c1C 44.4 µM, CCCCC(=O)NC(c1ccc(OC)c(OC)c1)c1ccc2cccnc2c1O (configuration not stated) 5.01 µM, COc1cc(C(=O)OC(C)C(=O)NCC2CCCCC2)cc(NC(=O)c2ccco2)c1OC (configuration not stated) 25.1 µM, Cc1ccc(/C=N/NC(=O)C2=NNC(c3ccccc3)(c3ccccc3)C2)c(O)c1 3.16 µM

Potency, inactive:
CC(C)(C)c1ccc(OCC(=O)N2CCC(c3nc4ccccc4s3)CC2)cc1, Cc1ccc(S(=O)(=O)N2CCc3cc(C(=O)Nc4ccc(Cl)cc4C)ccc32)cc1, O=C(CSc1oc(-c2ccco2)nc1S(=O)(=O)c1ccc(Cl)cc1)c1ccccc1, CCC(=O)Nc1nnc(S(=O)(=O)N2CCCc3ccccc32)s1, COc1ccc(Cl)cc1N(CC(=O)N/N=C/c1ccc(OCC(N)=O)cc1)S(C)(=O)=O, Cc1cccc(-n2c(=O)c3c(c4cc(C)ccc4n3C)n(CC(=O)Nc3ccccc3Cl)c2=O)c1, COc1ccc(-c2ccc(CN3C(CC(C)C)C(=O)N(Cc4cn(CC5CCCCC5)nn4)CCS3(=O)=O)cc2)cc1 (configuration not stated), Cc1cc(Nc2ccc(Br)cc2)nc2ccccc12, Cc1ccc(C)c(N2CCN(C(=O)C3CCC(CNS(=O)(=O)c4cccs4)CC3)CC2)c1 (configuration not stated), CCOc1cc(C=C2C(=O)N(c3ccccc3)N=C2C)cc(Cl)c1OCC(=O)OC, Cc1ccc2nc(-c3ccco3)c(Cc3cccc(Cl)c3)n2c1, C=CCN(CC=C)C(=O)CN1C(=O)c2ccccc2C1=O, CCOC(=O)c1ccc(-c2ccc3ncnc(N(C)Cc4sccc4C)c3c2)o1, Cc1nnc(SCc2cc(=O)c3cc(F)ccc3[nH]2)n1C, CCCOc1ccc(/C=N/NC(=O)C2CC2)c(OCCC)c1, O=C(NNc1c2ccccc2nc2ccccc12)c1cc2ccccc2cc1O, COc1ccc(-c2cc(-c3ccccc3)nc3c2COc2ccc(Cl)cc2-3)cc1, CC1(C)OC[C@@H](COC(=O)CCc2ccc(OC[C@@H](O)CNCCNC(=O)N3CCOCC3)cc2)O1, COc1ccc(Cc2nc3ccc(C(=O)NCc4ccccc4Cl)cc3o2)cc1, CC=C(C(=CC)c1ccc(O)cc1)c1ccc(O)cc1, COc1ccc(C(=O)NC2=NCCS2)c(OC)c1, Cc1ccc(NC(=O)C(Cc2ccccc2)NS(=O)(=O)c2ccc3c(c2)oc(=O)n3C)cc1C (configuration not stated), Cc1ccc(-n2c(SCC(=O)Nc3cccc(F)c3)nc3c(oc4ccccc43)c2=O)cc1C, CCC1=Nc2cc(C(=O)NCCCOC(C)C)ccc2Sc2ccc(C)cc21, CCC(=O)N1CCc2cc(S(=O)(=O)NCCC(=O)Nc3cccc(C)c3C)ccc21, CCN1CCN(C(=O)N[C@@H](C(=O)N[C@@H]2C(=O)N3[C@@H]2SC(C)(C)[C@H]3C(=O)O)c2ccccc2)C(=O)C1=O, N#C/C=C/N1CCN(Cc2ccc3c(c2)OCO3)CC1, CCCCC[C@H](C)N1C[C@@H](COCc2ccccc2)Oc2cc(N3CCC[C@@H]3CO)ccc2S1(=O)=O, OC(c1ccccc1)(c1ccccc1)C1CCN(CCCOc2ccccc2)CC1, CCOC(=O)N1CCN([N+]([O-])=NOc2ccc([N+](=O)[O-])cc2[N+](=O)[O-])CC1, CCOc1cc(C2C(C(=O)Nc3ccc(OC)cc3)=C(C)Nc3nc(SC)nn32)ccc1O (configuration not stated), CC(O)CNCCOc1cccc(Oc2ccccc2)c1 (configuration not stated), CSc1nc(-c2ccccc2Cl)nc2c1Cc1c(CO)cnc(C)c1O2, NN=C(NN=Cc1ccccc1)c1ccccc1, CCCCN1CCC(CNC(=O)c2c3n(c4ccccc24)CCCO3)CC1, CCc1nc2c(OCCC3CCCCC3)cccn2c1N(C)C(=O)c1ccco1

Activity change, negative = inhibition, inactive:
NCC[C@H](O)C(=O)N[C@@H]1C[C@H](N)[C@@H](O[C@H]2O[C@H](CN)[C@@H](O)[C@H](O)[C@@H]2O)[C@H](O)[C@@H]1O[C@H]1O[C@H](CO)[C@@H](O)[C@H](N)[C@@H]1O 0.946% [at 0.709 µM]
